Results as given in PubChem BioAssay AID1159580 (chemical genetic matrix, 2015).
The whole screen tested about 5,500 compounds, of which about 2,000 (36%) were called active. Not shown: some 18% with an inconclusive outcome. Rule as the data show it: active = normalized growth mostly below about 0.91 (no sharp cut-off); inconclusive = no clear call, values can overlap the other calls; inactive = mostly above about 0.92. Some of the results follow.

Experiment: chemical genetic growth profiling, strain panel (AID 1159580);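 also: tested at 20 µM; growth read once vehicle control cultures reached saturation at 30 °C; 1 = growth at the plate median or of vehicle wells; lower values mean less growth of the strain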
Conditions: S. cerevisiae deletion strains, growth OD

Measured: normalized growth

Cc1ccc(S(=O)(=O)NC(=O)Nc2ccc(Sc3ccccc3)nc2Sc2ccccc2)cc1
inactive: locus YAR019C, strain CDC15, active compounds read low 0.984 | locus YBL105C, strain PKC1, active compounds read low 0.967 | locus YBR135W, strain CKS1, active compounds read low 0.968 | locus YBR136W, strain MEC1, active compounds read low 0.972 | locus YBR160W, strain CDC28, active compounds read low 0.969 | locus YDL017W, strain CDC7, active compounds read low 0.974 | locus YDL028C, strain MPS1, active compounds read low 0.974 | locus YDL101C, strain DUN1, active compounds read low 0.983 | locus YDL108W, strain KIN28, active compounds read low 0.966 | locus YDL132W, strain cdc53, active compounds read low 0.956 | locus YDL214C, strain PRR2, active compounds read low 0.927 | locus YDR052C, strain DBF4, active compounds read low 0.978 | locus YDR054C, strain cdc34, active compounds read low 0.969 | locus YDR226W, strain ADK1, active compounds read low 0.977 | locus YDR477W, strain SNF1, active compounds read low 0.936 | locus YER123W, strain YCK3, active compounds read low 0.976 | locus YER133W, strain GLC7, active compounds read low 0.961 | locus YFL009W, strain cdc4, active compounds read low 0.957 | locus YFL029C, strain CAK1, active compounds read low 0.979 | locus YFR003C, strain YPI1, active compounds read low 0.969 | locus YFR019W, strain FAB1, active compounds read low 0.993 | locus YFR028C, strain CDC14, active compounds read low 0.974 | locus YGR040W, strain KSS1, active compounds read low 0.942 | locus YGR052W, strain FMP48, active compounds read low 0.982 | locus YGR092W, strain DBF2, active compounds read low 0.913 | locus YHR079C, strain IRE1, active compounds read low 0.948 | locus YHR082C, strain KSP1, active compounds read low 1.03 | locus YHR205W, strain SCH9, active compounds read low 0.946 | locus YIL147C, strain SLN1, active compounds read low 0.977 | locus YJL095W, strain BCK1, active compounds read low 0.933 | locus YJL128C, strain PBS2, active compounds read low 0.967 | locus YJL157C, strain FAR1, active compounds read low 0.97 | locus YJR016C, strain ILV3, active compounds read low 0.98 | locus YJR066W, strain TOR1 (second series), active compounds read low 0.967 | locus YJR066W, strain TOR1, active compounds read low 0.95 | locus YKL048C, strain ELM1, active compounds read low 0.97 | locus YKL067W, strain YNK1, active compounds read low 0.914 | locus YKL101W, strain HSL1, active compounds read low 0.957 | locus YKL193C, strain SDS22, active compounds read low 0.972 | locus YKL203C, strain TOR2, active compounds read low 1.04 | locus YLR113W, strain HOG1, active compounds read low 0.885 | locus YLR133W, strain CKI1, active compounds read low 0.954 | locus YLR403W, strain SFP1, active compounds read low 0.999 | locus YML070W, strain DAK1, active compounds read low 0.972 | locus YMR001C, strain CDC5, active compounds read low 0.971 | locus YMR205C, strain PFK2 (second series), active compounds read low 0.944 | locus YMR277W, strain FCP1, active compounds read low 0.965 | locus YNL006W, strain LST8, active compounds read low 0.968 | locus YNL020C, strain ARK1, active compounds read low 0.949 | locus YNL161W, strain CBK1, active compounds read low 0.973 | locus YNL183C, strain NPR1, active compounds read low 0.969 | locus YNL207W, strain RIO2, active compounds read low 0.966 | locus YNL222W, strain SSU72, active compounds read low 0.948 | locus YNL307C, strain MCK1 (second series), active compounds read low 0.945 | locus YOL078W, strain AVO1, active compounds read low 0.966 | locus YOL136C, strain PFK27, active compounds read low 0.972 | locus YOR061W, strain CKA2, active compounds read low 0.938 | locus YOR119C, strain RIO1, active compounds read low 0.98 | locus YOR231W, strain MKK1, active compounds read low 0.976 | locus YOR329C, strain SCD5, active compounds read low 0.977 | locus YPL031C, strain PHO85, active compounds read low 0.94 | locus YPL153C, strain RAD53, active compounds read low 0.946 | locus YPL204W, strain HRR25, active compounds read low 0.934 | locus YPL209C, strain IPL1, active compounds read low 0.976 | locus YPL256C, strain CLN2, active compounds read low 0.955 | locus YPR025C, strain CCL1, active compounds read low 0.97 | locus YPR106W, strain ISR1, active compounds read low 0.979 | locus YPR111W, strain DBF20, active compounds read low 0.954 | strain NNK1, active compounds read low 0.974 | strain TSCII, active compounds read low 0.963
active: locus YHR030C, strain SLT2, active compounds read low 0.745
